PubChem BioAssay (Tox21)
A number with no mark means an inactive call. Inconclusive results are not listed. A call without a number means that no potency is given here. Calls of active or inactive are those of the source. Unless noted, calls come from the whole dose curve; as a rule, active = well fitted curve in the direction sought with a large enough effect in the repeat runs; inconclusive = weak or mixed curves; inactive = no such curve, though single readings can be large; an effect the other way counts as inactive or inconclusive.

Assays:
[1] = qHTS assay to identify small molecule antagonists of the estrogen related receptor (ERR) signaling pathway from Tox21 library - cell viability counter screen (AID 1224834); note: nearly all actives have a fitted effect of over 30% in size
How it was run: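 Counter screen run in ERR cells (2,000 cells/well): cells pre-incubated 6 h, then treated with compounds for 17.5 h at 37 C. Fluorescence was read 30 min after CellTiter-Fluor addition.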

[2] = qHTS assay to identify small molecule antagonists of the constitutive androstane receptor (CAR) signaling pathway - cell viability counter screen (AID 1224837); note: nearly all actives have a fitted effect of over 45% in size
How it was run: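 CITCO at 50 nM final was added alongside compounds (15 concentrations) to double-stable hCAR/CYP2B6-2.2kb HepG2 cells. Following 23 hr at 37 C, cell viability was quantified by CellTiter-Fluor fluorescence intensity.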

[3] = biological target: Nuclear receptor subfamily 1 group I member 3 (Homo sapiens) (UniProt Q14994); assay: qHTS assay to identify small molecule antagonists of the constitutive androstane receptor (CAR) signaling pathway (AID 1224838); note: nearly all actives have a fitted effect of over 40% in size
Sequence of Nuclear receptor subfamily 1 group I member 3 (Homo sapiens) (Q14994 whole entry, looked up): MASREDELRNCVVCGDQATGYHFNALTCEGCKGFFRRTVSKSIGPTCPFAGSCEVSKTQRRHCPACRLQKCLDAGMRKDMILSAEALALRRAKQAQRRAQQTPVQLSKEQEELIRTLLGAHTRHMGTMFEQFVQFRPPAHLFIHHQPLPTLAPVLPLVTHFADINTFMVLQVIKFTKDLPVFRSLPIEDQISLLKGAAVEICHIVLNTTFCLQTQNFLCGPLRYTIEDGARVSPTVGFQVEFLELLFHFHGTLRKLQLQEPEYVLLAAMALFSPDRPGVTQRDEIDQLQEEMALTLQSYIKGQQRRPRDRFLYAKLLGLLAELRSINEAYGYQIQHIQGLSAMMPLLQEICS
How it was run: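 Inhibition of CITCO-driven (50 nM final) CYP2B6 reporter expression is measured in HepG2 cells stably carrying hCAR. Fifteen compound concentrations are applied for 24 h at 37 C, followed by luciferase luminescence.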

[4] = biological target: Nuclear receptor subfamily 1 group I member 3 (Homo sapiens) (UniProt Q14994); assay: qHTS assay to identify small molecule agonists of the constitutive androstane receptor (CAR) signaling pathway (AID 1224839); note: nearly all actives have a fitted effect of over 15% in size; note: potency is the fitted concentration of half-maximal effect
How it was run: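 HepG2-CYP2B6-hCAR cells, 2500/well, 4 h pre-incubation; compounds 15 conc.; PK11195 0.75 uM final; 24 h, 37 C/5% CO2; ONE-Glo luciferase read.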

[5] = qHTS assay to identify small molecule antagonists of the estrogen related receptor signaling pathway with the pleiotropic PPARgamma coactivator (PGC) from Tox21 10K library - cell viability counter screen (AID 1224840; active = well fitted cell-killing curve with a large enough effect in the repeat runs, not every such curve was filed as active; note: nearly all actives have a fitted effect of over 40% in size)
How it was run: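 Readout: fluorescence intensity from CellTiter-Fluor after 30 min at 37 C/5% CO2. Preceded by 17.5 h treatment of PGC/ERR cells with DMSO-dissolved compounds, added 6 h post-seeding.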

[6] = qHTS assay to identify small molecule antagonists of the estrogen related receptor signaling pathway with the pleiotropic PPARgamma coactivator (PGC) from Tox21 10K library (AID 1224841; call rule not given here; note: actives are mostly falling curves and most rising ones were filed inactive; nearly all actives have a fitted effect of over 50% in size; note: potency is the fitted concentration of half-maximal effect)
How it was run: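 One-Glo luminescence, measured after half an hour at room temperature, quantified reporter output of PGC/ERR cells. These had been plated at 2,000 per well, incubated 6 h, dosed with compounds in DMSO, then kept 18 h at 37 C.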

[7] = qHTS assay to identify small molecule agonists of the estrogen related receptor signaling pathway with the pleiotropic PPARgamma coactivator (PGC) from Tox21 10K library (AID 1224842); note: nearly all actives have a fitted effect of over 15% in size
How it was run: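 Luminescence from One-Glo (30 min, room temperature) measured after PGC/ERR cells had 18 h at 37 C with pinned compound (23 nL in DMSO). Cells had been seeded at 2,000 per well and pre-incubated 6 h.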

[8] = qHTS assay to identify small molecule agonists of the hypoxia (HIF-1) signaling pathway - cell viability counter screen (AID 1224844; calls by dose curve; note: nearly all actives have a fitted effect of over 50% in size; note: potency is the fitted concentration of half-maximal effect)
How it was run: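 In this counter screen, HRE-bla ME-180 cell viability after 17 hrs of compound exposure at 37C was read by CellTiter-Glo luminescence, multiplexed with the beta-lactamase reporter measurement.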

[9] = qHTS assay to identify small molecule agonists of H2AX - cell viability counter screen (AID 1224847; calls by dose curve; note: nearly all actives have a fitted effect of over 30% in size; note: potency is the fitted concentration of half-maximal effect)
How it was run: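 Cells plated first: CHO-K1, 1000 per well in 10% FBS medium, incubated overnight at 37C. Then 15-point compound titration added (final DMSO 0.76%) for 3 hr. Finally CellTiter-Glo added and luminescence read.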

[10] = qHTS assay to identify small molecule antagonists of the estrogen related receptor (ERR) signaling pathway from Tox21 library (AID 1224848); note: nearly all actives have a fitted effect of over 50% in size; note: potency is the fitted concentration of half-maximal effect
How it was run: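 Luciferase luminescence (ONE-Glo, 30 min room temperature) was the read-out. Cells of the NTP-supplied ERR line, 2,000 per well, were given 6 h at 37 C before compound addition in DMSO and 18 h exposure at 37 C.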

[11] = qHTS assay to identify small molecule agonists of the estrogen related receptor (ERR) signaling pathway from Tox21 library (AID 1224849; calls by dose curve; note: nearly all actives have a fitted effect of over 15% in size); details: ERR reporter cell line, ONE-Glo luciferase, 18 h; at 92.4 µM (top of the series) unless noted
How it was run: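 Luciferase activity in ERR pathway reporter cells served as the agonist readout; exposure lasted 18 h at 37 C, with ONE-Glo detection after 30 min at room temperature.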

[12] = qHTS RealTime-Glo MT Cell Viability Assay in HEK293 cells - 32 hour (AID 1224868); note: nearly all actives have a fitted effect of over 50% in size; note: potency is the fitted concentration of half-maximal effect
How it was run: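 HEK293 cells seeded with NanoLuc/prosubstrate reagent, rested 5 h at 37 C, then dosed and kept at 37 C up to 40 h. Nonlytic real-time luminescence from viable cells read at 0, 8, 16, 24, 32 and 40 h.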

[13] = A CellTox Green Cytotoxicity Assay to monitor cytotoxicity in HEK293 cells - 0 hour (AID 1224869); note: nearly all actives have a fitted effect of over 50% in size
How it was run: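 Real-time, in one plate: 600 HEK293 cells/well with dead-cell DNA dye, pinned compound after 5 h, 37 C incubation over 40 h; viable cells give no appreciable fluorescence.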

[14] = qHTS RealTime-Glo MT Cell Viability Assay in HepG2 cells - 40 hour (AID 1224870); note: nearly all actives have a fitted effect of over 50% in size
How it was run: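 Real-time viability: cells seeded at 600 per well together with NanoLuc and cell-permeant prosubstrate, compounds added after 5 h incubation. Luminescence tracked at 0, 8, 16, 24, 32 and 40 h of exposure.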

[15] = biological target: Thyrotropin receptor (Homo sapiens) (UniProt P16473); assay: qHTS assay to identify small molecule agonists of the thyroid stimulating hormone receptor (TSHR) signaling pathway (AID 1224843; calls by dose curve; note: nearly all actives have a fitted effect of over 45% in size)
Sequence of Thyrotropin receptor (Homo sapiens) (P16473 whole entry, looked up): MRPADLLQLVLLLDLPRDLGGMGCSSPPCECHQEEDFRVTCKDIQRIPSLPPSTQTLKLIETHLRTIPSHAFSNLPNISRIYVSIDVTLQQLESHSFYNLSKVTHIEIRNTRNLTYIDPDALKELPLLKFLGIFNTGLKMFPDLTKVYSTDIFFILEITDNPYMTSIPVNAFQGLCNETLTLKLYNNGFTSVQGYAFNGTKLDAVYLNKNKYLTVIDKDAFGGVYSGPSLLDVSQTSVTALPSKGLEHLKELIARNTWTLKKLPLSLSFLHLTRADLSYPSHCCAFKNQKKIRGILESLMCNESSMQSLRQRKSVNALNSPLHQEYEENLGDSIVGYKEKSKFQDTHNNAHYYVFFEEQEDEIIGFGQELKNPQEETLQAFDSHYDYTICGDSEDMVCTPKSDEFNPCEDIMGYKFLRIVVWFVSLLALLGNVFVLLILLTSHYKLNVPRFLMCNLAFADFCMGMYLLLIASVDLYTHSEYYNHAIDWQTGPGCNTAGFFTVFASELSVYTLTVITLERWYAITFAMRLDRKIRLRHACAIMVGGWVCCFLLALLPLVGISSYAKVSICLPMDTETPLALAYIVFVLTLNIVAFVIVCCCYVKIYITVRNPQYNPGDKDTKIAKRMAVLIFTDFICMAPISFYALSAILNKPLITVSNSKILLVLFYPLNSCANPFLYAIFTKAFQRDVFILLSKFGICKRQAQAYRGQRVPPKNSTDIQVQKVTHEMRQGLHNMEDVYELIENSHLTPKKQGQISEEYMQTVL
How it was run: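 Agonist activity read as cAMP rise via d2/cryptate HTRF competition, 1 h room-temperature detection, in HEK293 cells expressing TSHR. Fifteen-point titrations, each run in triplicate, with a 30 min room-temperature incubation beforehand.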

[16] = qHTS assay to identify small molecule agonists of H2AX (AID 1224845; active = well fitted activation curve with a large enough effect in the signal ratio in the repeat runs, not every such curve was filed as active; the % refers to the signal ratio)
How it was run: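 Phospho-H2AX Ser139 measured by HTRF (ex 320 nm; em 665 and 620 nm) after 24 hr antibody incubation. Compounds, 15 concentrations, 0.76% DMSO, were applied to CHO-K1 cells for 3hr at 37C before lysis.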

[17] = qHTS RealTime-Glo MT Cell Viability Assay in HepG2 cells - 24 hour (AID 1224867); note: nearly all actives have a fitted effect of over 50% in size
How it was run: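 HepG2 cells (600/well) were dispensed with RealTime-Glo reagents, incubated 5 h at 37 °C, then treated with compounds in DMSO for up to 40 h. Nonlytic NanoLuc luminescence reflecting viable cells was read at each stated time point.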

[18] = qHTS assay to identify small molecule agonists of the hypoxia (HIF-1) signaling pathway (AID 1224846; active = well fitted activation curve with a large enough effect in the signal ratio in the repeat runs, not every such curve was filed as active; the % refers to the signal ratio)
How it was run: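 ME-180 HRE-bla reporter cells; compounds in DMSO, 17 h at 37C; read-out beta-lactamase via CCF4-AM FRET.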

[19] = qHTS assay to identify small molecule agonists of the constitutive androstane receptor (CAR) signaling pathway - cell viability counter screen (AID 1224836); note: nearly all actives have a fitted effect of over 45% in size
How it was run: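 HepG2-CYP2B6-hCAR, 2500 cells/well, 4 h pre-incubation; cpd 15 conc + PK11195 0.75 uM final; 23 h, 37 C/5% CO2; CellTiter-Fluor, fluorescence.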

[20] = biological target: Luciferin 4-monooxygenase (Photinus pyralis) (UniProt P08659); assay: qHTS assay to identify small molecule inhibitors of firefly luciferase (AID 1224835); note: nearly all actives have a fitted effect of over 25% in size
Sequence of Luciferin 4-monooxygenase (Photinus pyralis) (P08659 whole entry, looked up): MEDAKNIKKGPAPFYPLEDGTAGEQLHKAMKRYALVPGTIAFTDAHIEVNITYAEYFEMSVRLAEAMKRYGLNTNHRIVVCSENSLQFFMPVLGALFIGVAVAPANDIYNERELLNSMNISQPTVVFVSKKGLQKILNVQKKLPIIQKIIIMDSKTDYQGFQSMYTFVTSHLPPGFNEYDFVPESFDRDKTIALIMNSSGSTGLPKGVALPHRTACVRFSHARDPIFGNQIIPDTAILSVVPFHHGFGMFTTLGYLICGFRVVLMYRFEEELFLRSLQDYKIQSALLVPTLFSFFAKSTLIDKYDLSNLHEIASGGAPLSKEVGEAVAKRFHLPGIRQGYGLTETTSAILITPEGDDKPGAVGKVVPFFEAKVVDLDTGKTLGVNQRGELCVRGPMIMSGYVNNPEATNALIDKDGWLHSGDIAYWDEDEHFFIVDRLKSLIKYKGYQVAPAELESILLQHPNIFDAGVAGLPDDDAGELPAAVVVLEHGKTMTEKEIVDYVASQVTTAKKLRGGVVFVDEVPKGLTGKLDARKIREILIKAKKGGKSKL
How it was run: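 Inhibition of purified Photinus luciferase is measured by luminescence. Substrate levels (D-luciferin, ATP) sit at their KM values. Each compound is tested in a concentration series.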

Structure (SMILES) | Potency [1] | Potency [2] | Potency [3] | Potency [4] | Potency [5] | Potency [6] | Potency [7] | Potency [8] | Potency [9] | Potency [10] | activity change, positive = activation [11] | Potency [12] | Potency [13] | Potency [14] | Potency [15] | Potency [16] | Potency [17] | Potency [18] | Potency [19] | Potency [20]
Oc1ccc([C@H]2CNCc3c2ccc(O)c3O)cc1O | inactive | inactive | inactive | inactive | inactive | inactive | inactive | inactive | inactive | inactive | -4.81% [at 42.5 µM] | inactive | inactive | inactive | – | – | – | – | – | –
O=C1C[C@@H]2OCC=C3CN4CC[C@]56c7ccccc7N1[C@H]5[C@H]2[C@H]3C[C@H]46 | inactive | – | – | – | inactive | – | inactive | inactive | inactive | inactive | -3.01% [at 42.5 µM] | – | inactive | inactive | inactive | inactive | inactive | – | – | –
[Cl-].[Cl-].[Cl-].[Yb+3] | inactive | inactive | – | – | inactive | – | – | inactive | inactive | – | – | inactive | inactive | – | – | inactive | inactive | inactive | – | –
O=NN(CCO)CCO | inactive | inactive | – | – | inactive | inactive | inactive | inactive | inactive | inactive | 1.69% | inactive | inactive | inactive | inactive | inactive | inactive | inactive | inactive | –
CC(=O)O.CC(=O)O.CC(=O)O.CC(=O)O.CC(=O)O.CC(=O)O.CC(=O)O.O.O.[Cr].[Cr].[Cr] | inactive | inactive | – | – | inactive | – | – | inactive | inactive | – | – | inactive | inactive | – | – | inactive | inactive | inactive | inactive | –
[C-]1=CC=CC1.[Cl][Zr+2][Cl].c1cc[cH-]c1 | inactive | – | – | – | inactive | – | – | inactive | inactive | – | – | – | inactive | inactive | – | – | – | – | inactive | –
CN1[C@@H]2CC[C@H]1CC(O)C2 (stereo partly drawn) | inactive | – | inactive | inactive | inactive | – | – | inactive | inactive | – | – | inactive | inactive | inactive | – | inactive | inactive | – | inactive | –
CC1CCCC1 | inactive | – | inactive | inactive | inactive | – | – | inactive | inactive | – | – | inactive | inactive | – | inactive | inactive | inactive | inactive | inactive | –
CCN(CC)CCN1C(=O)CN=C(c2ccccc2F)c2cc(Cl)ccc21 | inactive | – | – | – | inactive | inactive | inactive | inactive | inactive | inactive | -10.4% [at 42.5 µM] | inactive | inactive | inactive | – | inactive | inactive | inactive | inactive | –
CC(=O)[O-].CC(=O)[O-].O.O.[Zn+2] | inactive | inactive | – | – | inactive | – | – | – | inactive | – | – | inactive | inactive | inactive | – | inactive | inactive | – | inactive | –
CCCCn1cc[n+](C)c1.[Cl][Fe-]([Cl])([Cl])[Cl] | inactive | inactive | – | – | inactive | – | – | inactive | inactive | – | – | inactive | inactive | inactive | – | – | inactive | inactive | inactive | –
CCOP(=S)(NC(C)C)Oc1ccccc1C(=O)OC(C)C (stereo not drawn) | – | inactive | – | 7.7 µM (active) | – | 30.6 µM (active) | inactive | 6.16 µM (active) | – | 30.6 µM (active) | -39.6% | 43.6 µM (active) | inactive | – | inactive | inactive | – | – | inactive | inactive
CCCCCCCc1ccc(O)cc1 | – | inactive | inactive | – | inactive | – | – | – | 50.5 µM (active) | – | – | 19.5 µM (active) | inactive | inactive | – | – | – | – | inactive | –
